USP2a block: qHTS Assay for Inhibitors of Ubiquitin-specific Protease USP2a Using CHOP2 as the Reporter | USP2 core, Ub-CHOP2 coupled fluorogenic reporter, 485/531 | Potency, µM (highest dose often 38.3 µM), for the others: top-dose activity change, negative = inhibition, most hits filed as inhibitors | hit rate 0.01% among 330,000 | AID 463254, 2010;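 also: potency is read from the fitted curve at half-maximal effect; plate controls were DMSO wells for no effect and full inhibition by NEM control for full effect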
Target sequence (O75604 whole entry, looked up): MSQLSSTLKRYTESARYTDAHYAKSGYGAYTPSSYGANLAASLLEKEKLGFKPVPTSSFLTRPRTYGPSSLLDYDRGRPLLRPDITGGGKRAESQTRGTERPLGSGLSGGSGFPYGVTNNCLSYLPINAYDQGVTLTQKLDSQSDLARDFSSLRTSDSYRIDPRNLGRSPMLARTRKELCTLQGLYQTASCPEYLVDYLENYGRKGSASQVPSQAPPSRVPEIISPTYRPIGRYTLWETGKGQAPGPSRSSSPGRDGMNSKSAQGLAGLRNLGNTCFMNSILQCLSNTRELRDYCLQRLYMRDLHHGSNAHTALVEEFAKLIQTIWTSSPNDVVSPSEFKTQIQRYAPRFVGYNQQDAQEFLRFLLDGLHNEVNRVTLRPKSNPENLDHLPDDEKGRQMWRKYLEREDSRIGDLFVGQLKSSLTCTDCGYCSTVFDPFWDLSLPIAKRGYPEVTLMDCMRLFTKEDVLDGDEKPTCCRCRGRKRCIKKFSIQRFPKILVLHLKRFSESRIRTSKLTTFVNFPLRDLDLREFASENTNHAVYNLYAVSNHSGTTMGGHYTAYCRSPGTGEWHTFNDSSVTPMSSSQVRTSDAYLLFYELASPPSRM
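USP2 core (10nM final) preincubated 30min RT with compound in 20mM Tris-HCl pH 8.0, 2mM CaCl2, 2mM beta-mercaptoethanol, 0.05% CHAPS; 25nM Ub-CHOP2 plus 25nM reporter substrate added, fluorescence (Ex485/Em531) read after 60min.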
Eya2 phos inh: qHTS Assay for Inhibitors of the Phosphatase Activity of Eya2. Protein phosphatase EYA2 (Homo sapiens), O00167. recombinant Eya2, OMFP fluorescence dephosphorylation (OMFP is methylfluorescein phosphate). Potency, µM (titrated, usually from 76.9 µM), without a hit: at the highest dose activity, negative = inhibition, most hits filed as inhibitors. hit rate 0.006% among 330,000; also: potency is read from the fitted curve at half-maximal effect
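Eya2 (0.2 uM) preincubated 10 min at ambient with compound, then OMFP substrate added at 50 uM; 10 min reaction in 50 mM HEPES pH 7.5, 50 mM NaCl, 5 uM MgCl2, 0.05% BSA, 1 mM DTT. Fluorescence read at Ex 485/Em 525 nm.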
PI4K2A inh: qHTS for small molecular inhibitors of PI4K2A; hit rate 0.13% among 420,000; purified PI4K2A, ADP-Glo luminescence, 1 h; stronger effect = lower value; activity change, negative = inhibition, % at 76.9 µM; Phosphatidylinositol 4-kinase type 2-alpha (Homo sapiens), Q9BTU6; in the data active = activity change below about -50%; inconclusive = mostly about -30% to -49%;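 also: -100% = wells without enzyme as full effect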
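In this quantitative HTS, ADP production by PI4K2A was quantified luminescently after 1 h at ambient temperature; 100 microM adenosine served as plate-quality control.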
GALK inh: qHTS Assay for Inhibitors of Human Galactokinase (GALK); P51570; Purified GALK, Kinase-Glo residual ATP luminescence; Potency, µM (series often up to 57.5 µM), without a hit: at the highest dose activity change, negative = inhibition, most hits filed as inhibitors; hit rate 0.007% among 270,000; AID 1868, 2009; also: potency is read from the fitted curve at half-maximal effect
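Human GALK (5 nM) with 35 uM ATP and 100 uM galactose in 20 mM HEPES pH 8.0, 5 mM MgCl2, 60 mM NaCl, 1 mM DTT, 0.01% BSA. After 1 h at room temperature, leftover ATP was read by Kinase-Glo Plus luminescence.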
Coupling enz: qHTS Assay for Inhibitors of Fructose-1,6-bisphosphate Aldolase from Giardia Lamblia: Coupling assay counterscreen; AID 2472, 2010; activity change, negative = inhibition, % at 58.2 µM, hits read low; coupling enzyme system counterscreen, AmpLite Red fluorescence; hit rate 0.67% among 290,000; in the data active = activity change below about -30%
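Activity here indicates interference with the coupling reaction, not aldolase inhibition. Compounds at 57.5 uM final met coupling enzymes for 10 min at RT; substrate and AmpLite Red detection followed, with a 525/598 nm fluorescence read after 20 min.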
USP1 inh: Inhibitors of USP1/UAF1: Primary Screen | Ubiquitin carboxyl-terminal hydrolase 1 (Homo sapiens), O94782 | recombinant USP1/UAF1, Ub-Rhodamine cleavage fluorescence | Potency, µM (doses to about 57.1 µM), for the others: at the highest dose activity change, negative = inhibition, most hits filed as inhibitors | hit rate 0.23% among 390,000 | AID 743255, 2014; also: potency is read from the fitted curve at half-maximal effect; nearly all actives have a fitted effect of over 60% in size
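1 nM enzyme complex + cpd, 15 min RT; start with Ub-Rho 150nM final; kinetic fluorescence ex 480/em 540, 6 reads q60 s. Buffer 50mM HEPES pH 7.8, 0.5mM EDTA, 0.1 mg/ml BSA, 1mM TCEP, 0.01% Tween-20.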
Active calls of the source: *; ? = inconclusive; nt = no result given. Most compounds without a hit are left out; they make up all but 0.71% or so of the library. Unless noted, calls follow the shape of the dose curve; as a rule, active = well fitted curve in the direction sought with a large enough effect; inconclusive = small, poorly fitted or top-dose-only effect, or another doubt; inactive = no such curve, though single readings can be large; an effect the other way counts as inactive or inconclusive. Unless noted, % is scaled to controls: 0 for no effect and ±100 for the full control effect.

SMILES	USP2a block	Eya2 phos inh	PI4K2A inh	GALK inh	Coupling enz	USP1 inh
Cc1ccc(N2C(=O)c3cccc4c(N5CCN(C)CC5)ccc(c34)C2=O)c2cccnc12	?	25%	2	1%	3	28µM*
CCn1c(/C=C/N(C(C)=O)c2ccccc2)[n+](CC)c2ccc(Cl)cc21	2%	-3%	1	-2%	5	-14%
O=C1[C@@H]2[C@H]3[C@H](O)[C@H](O)C/C(=N/OC[C@@H](O)COCc4ccco4)[C@H]3CC[C@H]2C(=O)N1c1ccc(F)cc1F	nt	nt	nt	nt	-30*	nt
CCN(CC)c1ccc(N=Cc2ccccc2[N+](=O)[O-])cc1	5%	13%	-12	nt	-19	?
O=C(Nc1ccc2nc3ccccc3nc2c1)c1ccc(Br)cc1	4%	-13%	-1	0%	-39*	-20%
CC(=O)c1ccc(NC(=O)CC2Nc3cccc4cccc(c34)NC2=O)cc1 (centres undefined)	-2%	5%	?	0%	-31*	-23%
CCCCNC(=O)C[C@H]1C[C@@]2(C(=O)OC)C(=C[C@H](C(C)(C)C)O[C@@H]2C)N(Cc2ccco2)C1=O	nt	nt	-2	nt	nt	nt
CC(C)=CCC/C(C)=C/CO/N=C1/C[C@@H](O)[C@@H](O)[C@@H]2[C@@H]3C(=O)N(C4CCCCC4)C(=O)[C@H]3CC[C@H]12	nt	nt	nt	nt	2	nt
Cc1ccccc1C(=O)N1CC/C(=N\OS(=O)(=O)O)c2ccc(Cl)cc21	nt	nt	-2	nt	nt	nt
CO[C@@H]1COC(=O)C/C=C\[C@H](C)[C@H](OC)COC(=O)[C@H]2CCCN2C(=O)C/C=C\[C@H]1C	nt	nt	nt	nt	2	nt
Cc1c(CN2CCCC(C)C2)c(O)n(CCO)c(=O)c1C#N (centres undefined)	-1%	0%	5	2%	2	-6%
CCCN(Cc1ccc(N(CC)CC)cc1)CC1CC1	-10%	-8%	-2	-2%	1	-3%
CN1C2CCC1/C(=C/c1cccn1C)C(=O)/C2=C\c1cccn1C	?	?	-3	1%	0	28µM*
CCOc1cc(/C=N/NC(=O)c2ccc(CN3CCOCC3)cc2)ccc1OC	2%	10%	1	4%	4	?
CCCN1C(=O)/C(=C/c2ccc(C)o2)NC1=S	3%	-1%	nt	-1%	-33*	nt
CCCCn1c(=O)[nH]c2nc3cc(N)ccc3nc2c1=O	?	?	-11	1%	-53*	28µM*
COn1c(C)c(C)c2c3nonc3ccc21	-1%	3%	0	3%	-39*	?
c1ccc(C2=NN(c3ccccc3)CC2)cc1	8%	6%	-1	0%	-4	-2%
CCC(=O)[C@@]1(O)C(=O)N2C(=C3C(=O)OCCC31)N(Cc1ccccc1)C(C)=C(C(=O)OC)C2c1ccccc1 (some centres undefined)	nt	nt	nt	nt	0	nt
COc1ccc(C(=O)[C@]2(C)C=C(c3ccc(OC)cc3)[C@H](C)C2)cc1	nt	nt	nt	nt	3	nt
O=C(NCc1ccco1)Nc1ccc2nsnc2c1	-1%	2%	?	3%	-38*	-15%
Cn1cnnc1SCC(=O)Nc1sc2c(c1C#N)CCCCC2	-3%	-2%	7	1%	-42*	-22%
CC(C)NCCCC1(C(N)=O)c2ccccc2-c2ccccc21	nt	nt	-1	nt	nt	nt
COC(=O)[C@]12C[C@H](CC(=O)NCC34CC5CC(CC(C5)C3)C4)C(=O)N(Cc3ccc4c(c3)OCO4)C1=C[C@H](C(C)C)O[C@@H]2C1CC1	nt	nt	3	nt	nt	nt
Cc1cc(C(F)(F)F)c(C#N)c(N2CCOCC2)n1	-5%	25%	-3	-1%	-1	-1%
SMILES	USP2a block	Eya2 phos inh	PI4K2A inh	GALK inh	Coupling enz	USP1 inh
CC1(C)O[C@@H]2C[C@H]3[C@@H]4CCC5=CC(=O)C=C[C@]5(C)[C@@H]4[C@@H](O)C[C@]3(C)[C@]2(C(=O)CO)O1	nt	nt	-4	nt	nt	nt
N#Cc1c(C(F)(F)F)cc(C2CC2)nc1N1CCCC1	4%	-2%	-4	-1%	-34*	-9%
NC1=C(Br)C(=O)c2ncccc2C1=O	nt	nt	?	nt	nt	4.5µM*
O=[N+]([O-])c1ccc(COc2cccc3cccnc23)cc1	2%	3%	-7	0%	-9	-17%
FC(F)(F)c1ccc(N2CCOCC2)c(NC2=NCCCCC2)c1	2%	-6%	1	4%	-5	-19%
CCCCCC[C@@H](CCC)C(=O)O	nt	nt	-1	nt	nt	nt
COc1cc(CNc2ccc(O)cc2)cc(Br)c1OCc1ccccc1	-3%	-13%	?	-4%	-41*	-27%
COc1ccccc1C(=O)NCCC(=O)Nc1nc2ccccc2[nH]1	0%	-25%	0	nt	nt	-13%
CCOC(=O)c1c(C)oc2c1C(=O)c1ccccc1C2=O	-1%	-6%	3	-2%	-43*	?
O=S(=O)(Nc1ccc(O)c2ccccc12)c1cccs1	1%	10%	?	5%	-35*	-16%
Cc1nc([N+](=O)[O-])cn1CCC#N	-2%	5%	13	6%	3	-5%
O=[N+]([O-])c1ccc(N/N=C/c2ccc(O)c(O)c2O)c(S(=O)(=O)N2CCOCC2)c1	-23%	3%	-21	4%	-59*	?
O=S(=O)(Nc1cccc2cccnc12)c1ccccc1O	nt	nt	nt	nt	-37*	nt
COc1ccc(/C=N/NC(=O)c2cccc([N+](=O)[O-])c2)cc1OC	4%	-6%	4	2%	0	-9%

Source: PubChem (National Center for Advancing Translational Sciences (NCATS))
